Assay results reported in ChEMBL document CHEMBL1157539, “Thousands of chemical starting points for antimalarial lead identification” (Nature, 2010).

System: Plasmodium falciparum
Experiment: GSK_TCMDC: Inhibition of Plasmodium falciparum Dd2 in whole red blood cells, using parasite LDH activity as an index of growth. Test compounds present at 2uM
Format: functional

| SMILES | Inhibition |
| --- | --- |
| O=C(Nc1ccon1)c1cc(-c2cccnc2)nc2ccc(Br)cc12 | 77% |
| OC1CCC(Nc2ccc3ncc(-c4ccc5ccccc5c4)n3n2)CC1 (stereo not drawn) | 94% |
| CN(C)c1ccc(-c2csc(C(=O)NCC3CCN(CCC(C)(C)C)C3)c2)cc1.O=C(O)C(F)(F)F (stereo not drawn) | 16% |
| CCNc1cc(C(=O)N[C@@H](Cc2ccccc2)[C@H](O)CNC2(CCC(C)C)CC2)cc(N2CCCCS2(=O)=O)c1.Cl | 52% |
| CC(C)c1sc(N2CCN(C)CC2)nc1C(=O)NCCc1ccc(Cl)c(Cl)c1.O=C(O)C(F)(F)F | 79% |
| O=C(CC(=O)Nc1cc(Cl)cc(Cl)c1)Nc1cc(Cl)cc(Cl)c1 | 96% |
| CC(O)C1CCCCN1C(=O)c1cccc(-c2ccc(-c3nc4cc(C(F)(F)F)ccc4[nH]3)cc2)c1 (stereo not drawn) | 100% |
| CN(CCN)Cc1cccc(-c2cccc(-c3nc4cc(F)ccc4[nH]3)c2)c1.O=C(O)C(F)(F)F | 19% |
| CCN1CCC(N(Cc2ccc(-c3ccc(C(F)(F)F)cc3)cc2)C(=O)Cn2c(CCc3cccc(F)c3F)cc(=O)c3ccccc32)CC1.O=C(O)C(O)C(O)C(=O)O | 94% |
| CN1CCC(c2cc3c(cc2Br)CCN3C(=O)Nc2ccc(-c3ccncc3)c(Cl)c2)CC1 | 0% |
| Cc1nc(NC2=NCN(CCCN3CCOCC3)CN2)nc2c(C)cccc12 | 62% |
| Cc1cccc2[nH]c(-c3cc(-c4cn[nH]c4)cnc3N)nc12 | 93% |
| COc1ccc(C2CCN(CCCCNC(=O)c3ccc(NC(=O)c4ccc(Cl)cc4)cc3)C2)c(OC)c1 (stereo not drawn) | 0% |
